Reference: PubChem BioAssay (NCATS)
Records with an inconclusive call do not appear. Calls come from the whole dose curve; as a rule, active = well fitted curve in either direction with a large enough effect (not every such curve was filed as active); inconclusive = small, poorly fitted or top-dose-only effect, or another doubt; inactive = flat fitted curve, though single readings scatter.

Assay: Stat Signaling Pathway (AID 446);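 note: ME-180 cervical cancer cells given 40 pM IL-6 alongside compound; SIE-controlled beta-lactamase reporter measured as 460/530 nm FRET emission ratio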
Settings: ME-180 (cervical carcinoma) SIE beta-lactamase reporter, IL-6 stimulated, 5 h; at 7.69 µM (top of the series) unless noted
Procedure, shortened: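 IL-6/STAT signaling read in ME-180 cells via an SIE beta-lactamase reporter. Stimulus was 40 pM IL-6 (its AC50) for 5 hrs, so both activation and inhibition register.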
% is set by controls: 0 for no effect and ±100 for the full control effect.

activity, negative = inhibition, inactive:
COc1ccc(C(=O)N2CCC[C@@]3(CCN(C)C3)C2)cc1 1.69%
N#Cc1cccc(NC(=O)N2CC[C@@]3(CCCN(C(=O)c4csnn4)C3)C2)c1 -5.12%
COc1ccc(-n2c(=O)c(-c3ccc(F)cc3)nc3cnc(OC)nc32)cc1 -13.4%
COc1cccc(Cn2c(=O)c(-c3cccs3)nc3cnc(Nc4ccccc4)nc32)c1 -0.21%
COc1cccc(Cn2c(=O)c(-c3cccc(F)c3)nc3cncnc32)c1 -7.22%
CS(=O)(=O)N1CCC2(CCCN(Cc3cc(C(F)(F)F)cc(C(F)(F)F)c3)C2)CC1 5.1%
N#Cc1ccc(CN2CC[C@@]3(CCCN(C(=O)c4ccco4)C3)C2)cc1 12.6%
O=c1c(-c2cccc(Cl)c2)nc2cncnc2n1Cc1ccc(F)cc1 -5.55%
Cc1cccc(CNc2ncncc2-c2cccc(NS(C)(=O)=O)c2)c1 0.163%
CC(=O)N1CCC2(CC1)CCN(C(=O)Nc1cccc(C#N)c1)CC2 3.47%
COc1cccc(Cn2c(=O)c(-c3cccc(Cl)c3)nc3cncnc32)c1 -8.57%
O=c1c(-c2ccc(Cl)cc2)nc2cncnc2n1Cc1ccccc1 -3.39%
COc1ccc(-c2nc3cnc(OC)nc3n(C3CC3)c2=O)cc1 2.68%
O=c1c(-c2ccc(F)c(F)c2)nc2cncnc2n1Cc1ccc(F)cc1 1.58%
O=C(c1cccc(F)c1)N1CCC2(CC1)CN(C(c1ccccc1)c1ccccc1)C2 -17.5%
